Bioassay records deposited in PubChem by National Center for Advancing Translational Sciences (NCATS).
TDP1 block = TDP1 (human) enzyme inhibition; recombinant TDP1, AlphaScreen DNA substrate cleavage; Potency, µM (titrated, usually from 130 µM), without a hit: top-dose activity change, negative = inhibition, actives largely listed as inhibitors; 350,000 tested, 0.28% active; further: potency means the concentration at half of the fitted maximal effect; on the % scale 0 is the no-effect control and ±100 the full control effect; nearly all actives have a fitted effect of over 40% in size
Target sequence (Q9NUW8 whole entry, looked up): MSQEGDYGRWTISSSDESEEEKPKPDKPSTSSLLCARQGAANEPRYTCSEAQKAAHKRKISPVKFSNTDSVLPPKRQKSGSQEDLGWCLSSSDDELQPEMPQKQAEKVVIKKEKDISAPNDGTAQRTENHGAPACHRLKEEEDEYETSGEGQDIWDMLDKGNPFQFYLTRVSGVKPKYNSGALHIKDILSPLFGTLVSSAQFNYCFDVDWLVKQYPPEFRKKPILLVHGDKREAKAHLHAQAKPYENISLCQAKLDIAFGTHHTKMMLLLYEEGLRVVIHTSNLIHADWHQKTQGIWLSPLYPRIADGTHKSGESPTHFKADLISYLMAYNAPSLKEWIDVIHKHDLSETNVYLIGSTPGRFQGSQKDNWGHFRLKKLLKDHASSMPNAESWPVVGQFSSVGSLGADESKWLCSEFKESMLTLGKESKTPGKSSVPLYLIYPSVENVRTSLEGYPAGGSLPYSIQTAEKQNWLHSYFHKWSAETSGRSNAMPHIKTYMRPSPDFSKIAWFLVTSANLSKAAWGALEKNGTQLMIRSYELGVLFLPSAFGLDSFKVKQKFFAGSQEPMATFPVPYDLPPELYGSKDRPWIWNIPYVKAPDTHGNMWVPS
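Steps: enzyme plus compound, 15 min RT; add biotin/phosphotyrosine-FITC oligonucleotide (15 nM final), react 5 min; add donor/acceptor beads (10 ug/ml final), 10 min; read AlphaScreen. Tdp1 at 1 nM final.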
TDP1 cell noCPT = qHTS for Inhibitors of human tyrosyl-DNA phosphodiesterase 1 (TDP1): qHTS in cells in absence of CPT | DT40 Tdp1-/- hTDP1 cells, no CPT, ATP luminescence, 48 h | Potency, µM (titrated, usually from 46.2 µM), inactives show at the highest dose activity change, negative = growth inhibition, most hits filed as inhibitors | 420,000 tested, 15% active; further: potency means the concentration at half of the fitted maximal effect; on the % scale 0 is the no-effect control and ±100 the full control effect; nearly all actives have a fitted effect of over 55% in size
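Seeded 400 DT40-hTDP1 cells/well (vehicle DMSO, no 20 nM CPT); pinned compounds; ≥48 hr at 37 °C; CellTiter-Glo luminescence as viability measure.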
IL1B secr inh = blocks inflammasome-driven IL-1 beta release; THP-1 LPS/ATP IL-1B secretion, AlphaLISA, 16 h; hits give low values; 360,000 tested, 4.7% active; activity change, % at 57.5 µM; in the data active means activity change below about -50%; inconclusive means mostly about -30% to -49%; further: on the % scale 0 is the no-effect control and ±100 the full control effect
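THP-1 cells pretreated 1 hr with compounds (up to 57.5 uM final), then stimulated with LPS (250 ng/mL final) plus ATP (1.25 mM final); secreted IL-1B measured by AlphaLISA after 16 hr, decreased signal indicating inhibition.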
TGFb SMAD3 inh = blocks TGF-b signaling; 410,000 tested, 1.2% active; Potency, µM (top dose mostly 46.1 µM), without a hit: top-dose activity, negative = inhibition, hits mostly inhibitors; HepG2 CAGA-GFP TGF-b/SMAD3 reporter, GFP fluorescence, 18 h; TGF-beta stimulated, 500 pg/mL final; AID 588855; further: potency means the concentration at half of the fitted maximal effect; on the % scale 0 is the no-effect control and ±100 the full control effect; nearly all actives have a fitted effect of over 65% in size
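HEPG2 CAGA-GFP cells (1000/well, DMEM with 1% FBS) were pre-incubated 2 h at 37 degrees C, given compound by pin tool, then stimulated with TGF-beta at 500 pg/mL final for 18 h before per-cell GFP fluorescence imaging.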
HepG2 tox = kills HepG2 cells in TGF-b inhibitor counter-screen. HepG2 CAGA-GFP viability, ATP luminescence, 18 h. AID 588856. Potency, µM (series often up to 46.1 µM), for inactives: at the highest dose activity change, negative = cytotoxicity, hits mostly cytotoxic. 410,000 tested, 0.76% active; further: potency means the concentration at half of the fitted maximal effect
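CellTiter-Glo luminescence gave cytotoxicity after 18 hours at 37 degrees C. The cells were HepG2 CAGA-GFP in 1% FBS DMEM, stimulated with 500 pg/mL TGF-beta after compound addition. %Activity was normalised to no-cell wells (complete cell-killing) and DMSO (no toxicity), and curves were fitted and classified.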
DT40 TDP1 CPT = growth inhibition of DT40 Tdp1-/-;hTDP1 cells with camptothecin (screen for TDP1 inhibitors); chicken DT40 Tdp1-/-;hTDP1 cells + 20 nM CPT, ATP luminescence, 48 h; Potency, µM (titrated, usually from 46.2 µM), without a hit: at the highest dose activity change, negative = growth inhibition, actives largely listed as inhibitors; 420,000 tested, 12% active; further: potency means the concentration at half of the fitted maximal effect; on the % scale 0 is the no-effect control and ±100 the full control effect; nearly all actives have a fitted effect of over 55% in size
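Chicken DT40 Tdp1-/- cells stably complemented with human TDP1 were seeded at 400 cells/well in medium containing 20 nM camptothecin, exposed to pin-transferred compounds, and grown at 37 °C for at least 48 hr. Viability was read as ATP luminescence.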
An asterisk follows results filed as active; i = inactive; u = inconclusive; x = not tested or not shown; [ ] = another dose, or the depositor's remark. Compounds with a hit are over-represented: about 18% of the library has one in this group of screens. Unless noted, the call rests on the fitted dose curve; in most records, active means well fitted curve in the direction sought with a large enough effect; inconclusive means small, poorly fitted or top-dose-only effect, or another doubt; inactive means no such curve, though single readings can be large; an effect the other way counts as inactive or inconclusive.

SMILES	TDP1 block	TDP1 cell noCPT	IL1B secr inh	TGFb SMAD3 inh	HepG2 tox	DT40 TDP1 CPT
Cc1cc(C)nc(N(C#N)CCOc2ccccc2)n1	2%	u	u	-4%	-29%	u
Cc1cccc(-n2cc(CNCCc3nc(C)cc(C)n3)c(-c3cccc(F)c3)n2)c1	x	4.6µM*	u	11µM*	-74%	12µM*
CCOC(=O)[C@]12CCCC=C1N(Cc1ccc(Cl)cc1Cl)C(=O)[C@H](CC(=O)NCCC(C)C)C2	x	21µM*	u	x	x	u
O=C(COC(=O)c1cc(-c2cccc(Br)c2)nc2ccccc12)NCC1CCCO1 (stereo not given)	9%	-17%	13	-15%	-2%	0.016µM*
O=C(CSc1nc2ccccc2[nH]1)Nc1cccc(S(=O)(=O)N2CCOCC2)c1	5%	u	u	-25%	7%	u
CCOC(CCn1ccc(O)c(Cc2ccc(Cl)cc2)c1=O)OCC	x	-26%	13	u	-31%	-25%
N/C(=N\c1nc2c(c(=O)[nH]1)CCCC2)Nc1ccccc1Sc1ccccc1	2%	20µM*	29	0%	6%	11µM*
Cc1ccc(Cn2nc(C)c(C(=O)NCC(c3cccs3)N3CCOCC3)c2Cl)cc1 (stereo not given)	x	23µM*	8	-9%	0%	21µM*
Cc1csc(CN(C)C(=O)c2cn(Cc3cccc4ccccc34)nn2)n1	2%	u	i	1%	0%	u
CCOc1cc(C=C(C(=O)OC)C(=O)OC)ccc1OCc1ccc([N+](=O)[O-])cc1	6%	12µM*	-118*	13µM*	-52%	6.5µM*
COC(=O)c1sc(-c2ccc(Cl)cc2)cc1NC(=O)COCC(=O)O	7%	-15%	-21	11%	-23%	-9%
O=C(CSc1nnc(CNC(=O)c2cccs2)o1)NCC1CCCO1 (stereo not given)	5%	16%	8	-3%	-16%	1%
CCOc1ccc(NC(=O)Nc2nc(SCC)ns2)cc1	x	u	10	u	-37%	u
COc1ccc(Cl)cc1N1C(=O)CC(Sc2ccccc2N)C1=O (stereo not given)	x	-25%	u	-14%	5%	3%
COc1ccc(NS(=O)(=O)c2cccc(C(=O)N3CCN(Cc4cc(OC)ccc4OC)CC3)c2)cc1	6%	u	-15	0%	-18%	u
COc1ccc(OC)c(NC2=NC3(CCCCC3)N=C(N)N2)c1	0%	-8%	-11	0%	0%	-2%
CN(C(=S)NC(=O)C12CC3CC(CC(C3)C1)C2)c1ccc(O)cc1	4%	4.6µM*	38	u	-22%	5.8µM*
CC(C)(C)CN1CCN(Cc2cccnc2)CC1CCO (stereo not given)	x	-5%	5	0%	0%	-19%
O=CNc1ccc2c(c1)Cc1cc([N+](=O)[O-])ccc1-2	x	13µM*	-55*	-1%	-21%	u
Cc1cc(C)n2ncc(C(=O)NCc3ccc(Cl)cc3)c2n1	-5%	-24%	4	-2%	-13%	-16%
O=C(N/N=C/c1cccnc1)NC12CC3CC(CC(C3)C1)C2	-2%	u	-10	0%	-50%	-17%
COc1ccc(-n2c(NC(=O)c3ccco3)c(C#N)c3nc4ccccc4nc32)cc1	3%	23µM*	4	0%	-1%	16µM*
CCOc1ccc2nc(SC3CC(=O)N(c4ccc(OC)cc4OC)C3=O)sc2c1 (stereo not given)	-3%	3.3µM*	29	1%	11%	4.6µM*
